Screening results deposited in PubChem BioAssay by National Center for Advancing Translational Sciences (NCATS).
SW480 rerep = DNA re-replication induction in SW480 cells; Potency, µM (top dose mostly 46.1 µM), without a hit: at the highest dose re-replication activation, most hits filed as activators; 340,000 compounds, 1.8% hits; SW480 DNA re-replication, Hoechst DNA content imaging, 48 h; also: % of control where 0% means no effect; nearly all actives have a fitted effect of over 55% in size
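Quantitative HTS format with DMSO vehicle controls; 48 hr drug incubation at 37 C, then 40 min Hoechst staining and scanning imager measurement at 405 nm excitation.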
KB-V1 MDR tox = kills drug-selected multidrug resistant KB-V1 cells; KB-V1 MDR cells viability, CellTiter-Glo, 72 h; Potency, µM (titrated, usually from 46.1 µM), most hits filed as cytotoxic; 400,000 compounds, 3.4% hits; also: % is scaled to controls: 0 for no effect and ±100 for the full control effect; nearly all actives have a fitted effect of over 60% in size
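qHTS viability screen in drug-selected KB-V1 MDR cells: 72 h compound treatment at 37 degrees C, ATP luminescence end point.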
RGS4 inhibitor = human RGS4 inhibition. P49798. Transcreener GDP fluorescence polarization, RGS4-accelerated GTP hydrolysis. Potency, µM (top dose mostly 114 µM), without a hit: at the top dose activity change, negative = inhibition, usual class: inhibitors. 390,000 compounds, 0.039% hits. AID 504845; also: % is scaled to controls: 0 for no effect and ±100 for the full control effect; nearly all actives have a fitted effect of over 75% in size
Target sequence (P49798 whole entry, looked up): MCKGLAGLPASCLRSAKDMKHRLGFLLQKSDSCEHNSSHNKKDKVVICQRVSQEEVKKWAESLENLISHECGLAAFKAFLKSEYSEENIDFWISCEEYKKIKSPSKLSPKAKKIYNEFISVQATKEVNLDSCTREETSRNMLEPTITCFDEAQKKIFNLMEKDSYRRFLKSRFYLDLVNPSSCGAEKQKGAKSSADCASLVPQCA
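MLSMR compounds (23 nl, pin-transferred) preincubated 10 min at room temperature with a 500nM (2x) first reagent, then RGS4 at 900nM (2x) plus Transcreener GDP mix added; fluorescence polarization (620/688 nm) read before and after 90 min at 30 °C.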
KB-3-1 cytotox = kills parental KB-3-1 adenocarcinoma cells; 400,000 compounds, 1.4% hits; Potency, µM (top dose mostly 46.1 µM), actives largely listed as cytotoxic; KB-3-1 viability, CellTiter-Glo ATP luminescence, 72 h; also: % is scaled to controls: 0 for no effect and ±100 for the full control effect; nearly all actives have a fitted effect of over 60% in size
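Multi-concentration cytotoxicity screen in KB-3-1 cells grown in DMEM lacking phenol red with 10% FBS. After 72 h at 37 °C with compound, ATP-dependent luminescence was recorded.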
PTAP TSG101 blk = blocks PTAP/TSG101 interaction to inhibit HIV-1 budding; Q99816; Fluorescence polarization, FITC-PTAP peptide / Tsg101 binding; Potency, µM (series often up to 115 µM), without a hit: at the highest dose activity change, negative = inhibition, usual class: inhibitors; 340,000 tested, under 10 active; AID 493005; active = well fitted inhibition curve with a large enough effect in the main read-out, with a control signal flat, not every such curve was filed as active; inconclusive = small, poorly fitted or top-dose-only effect, or effect the other way, or a change in a side signal; inactive = no such curve, though single readings can be large or run the other way; also: % of control where 0% means no effect
Target sequence (Q99816 whole entry, looked up): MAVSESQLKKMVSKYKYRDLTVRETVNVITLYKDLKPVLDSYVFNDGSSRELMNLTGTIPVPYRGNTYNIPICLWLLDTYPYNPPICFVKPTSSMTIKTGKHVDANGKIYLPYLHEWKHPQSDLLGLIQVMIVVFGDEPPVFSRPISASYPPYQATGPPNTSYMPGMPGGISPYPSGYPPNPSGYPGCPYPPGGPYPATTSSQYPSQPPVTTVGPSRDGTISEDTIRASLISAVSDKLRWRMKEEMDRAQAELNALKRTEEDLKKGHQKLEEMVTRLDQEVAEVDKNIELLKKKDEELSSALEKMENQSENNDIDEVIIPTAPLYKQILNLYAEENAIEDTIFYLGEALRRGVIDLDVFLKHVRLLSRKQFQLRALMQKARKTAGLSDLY
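Fluorescence polarization binding of Tsg101 binding domain (10 uM final) to FITC-labeled PTAP peptide (50 nM final) in HEPES pH 7.5 buffer with NaCl, Tween 20, EDTA, TCEP. Compounds added before peptide; binding 20 min at RT.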
MCF10A rereplic = inducers of DNA re-replication in MCF 10A breast cells; MCF 10A DNA re-replication, Hoechst nuclear intensity, 48 h; 350,000 compounds, 2.9% hits; Potency, µM (series often up to 46.1 µM), for the others: at the top dose activity, positive = re-replication, usual class: activators; also: % of control where 0% means no effect; nearly all actives have a fitted effect of over 50% in size
Starred values were filed as active, the others as inactive; [ ] = dose if it differs, or a comment. Rows were chosen to be rich in hits. Some 6.6% of all compounds tested hit in one or more screens of this group. Unless noted, calls follow the shape of the dose curve; as a rule, active = well fitted curve in the direction sought with a large enough effect; inconclusive = small, poorly fitted or top-dose-only effect, or another doubt; inactive = no such curve, though single readings can be large; an effect the other way counts as inactive or inconclusive. Potency is read from the fitted curve at half-maximal effect.

For Cc1nn(-c2cccc(Cl)c2)c(Cl)c1/C=N/NC(=O)c1cccnc1 the results were SW480 rerep 1.2%, KB-V1 MDR tox inactive, RGS4 inhibitor -49.5%, KB-3-1 cytotox inactive, PTAP TSG101 blk -1.0% and MCF10A rereplic inconclusive.
`Cc1cc(C)n(CCc2nc(-c3ccc(C(C)(C)C)cc3)cs2)n1` gave SW480 rerep 13.8%, KB-V1 MDR tox 16.4µM*, RGS4 inhibitor -35.7%, KB-3-1 cytotox inactive, PTAP TSG101 blk -2.3% and MCF10A rereplic inconclusive.
CCC(C(=O)NCCc1ccc(Cl)cc1)n1ccc2cc(S(=O)(=O)N3CCCCC3)ccc21 (stereo unspecified) was read as KB-V1 MDR tox inactive, RGS4 inhibitor 36.0% and KB-3-1 cytotox inconclusive.
Screening COc1ccccc1-n1c(SCc2cc(=O)oc3cc(O)ccc23)nc2ccccc2c1=O returned SW480 rerep 4.2%, KB-V1 MDR tox 18.4µM*, RGS4 inhibitor 13.8%, KB-3-1 cytotox inconclusive, PTAP TSG101 blk -1.1% and MCF10A rereplic inconclusive.
COC(=O)c1ccc(CN(c2ccccn2)S(=O)(=O)c2ccccc2)cc1 was read as SW480 rerep -3.4%, KB-V1 MDR tox inactive, RGS4 inhibitor 27.6%, KB-3-1 cytotox inactive, PTAP TSG101 blk -2.4% and MCF10A rereplic 16.9%.
CC(=O)c1c(C)oc2c1cc(NS(=O)(=O)c1ccc(Br)cc1)c1ccccc12 was read as KB-V1 MDR tox inconclusive, RGS4 inhibitor 11.9% and KB-3-1 cytotox 5.17µM*.
For COc1ccc(Cl)cc1NC(=O)CN1C(=O)C(C)(C)c2cc(S(=O)(=O)N3CCCCC3)ccc21 the results were KB-V1 MDR tox inactive, RGS4 inhibitor 14.3% and KB-3-1 cytotox inactive.
Cc1c(C(=O)OC2CCCCC2)[nH]c2c1C(=O)CC(c1ccccc1Cl)C2 (stereo unspecified) was read as KB-V1 MDR tox inconclusive, RGS4 inhibitor -5.2% and KB-3-1 cytotox 4.11µM*.
Screening CCn1ncc(CN2CCCC(C(=O)c3cccc(OC(C)C)c3)C2)c1C (stereo unspecified) returned SW480 rerep -0.2%, KB-V1 MDR tox inactive, RGS4 inhibitor -14.1%, KB-3-1 cytotox inactive, PTAP TSG101 blk -2.2% and MCF10A rereplic 23.1µM*.
`COc1ccc(-n2c(-c3ccc(Br)cc3)c[n+]3c2CCCCC3)cc1` gave SW480 rerep 1.1%, KB-V1 MDR tox inactive, RGS4 inhibitor inconclusive, KB-3-1 cytotox 3.66µM*, PTAP TSG101 blk -0.5% and MCF10A rereplic 20.3%.
For COc1ccc(C2=NN(C(C#N)c3ccc(OC)cc3)C(c3ccccc3)C2)cc1 (stereo unspecified) the results were SW480 rerep 9.6%, KB-V1 MDR tox 6.51µM*, RGS4 inhibitor -0.4%, KB-3-1 cytotox 23.1µM*, PTAP TSG101 blk 0.0% and MCF10A rereplic inconclusive.
N#CCSc1nc2ccc(N3CCCCC3)cc2c(=O)n1Cc1ccccc1 was read as SW480 rerep 20.6µM*, KB-V1 MDR tox inconclusive, RGS4 inhibitor -19.2%, KB-3-1 cytotox inactive, PTAP TSG101 blk 6.3% and MCF10A rereplic 16.4µM*.
`Cc1ccc(Cl)cc1NC(=O)c1cccc(OC(F)F)c1` gave SW480 rerep -4.3%, KB-V1 MDR tox 18.4µM*, RGS4 inhibitor -16.8%, KB-3-1 cytotox inactive, PTAP TSG101 blk -5.9% and MCF10A rereplic 12.8%.
Cc1ccc(C)c(NS(=O)(=O)c2cc3c(cc2Cl)NC(=O)CO3)c1 was read as KB-V1 MDR tox inconclusive, RGS4 inhibitor -13.9% and KB-3-1 cytotox inactive.
COCCNC(=O)c1cc2oc3ccccc3c2n1C was read as SW480 rerep -4.0%, KB-V1 MDR tox 23.1µM*, RGS4 inhibitor -4.6%, KB-3-1 cytotox inactive, PTAP TSG101 blk -4.9% and MCF10A rereplic 8.3%.
Screening COc1ccc(N2CCN(CCNC(=O)c3ccc4nc5ccccc5c(=O)n4c3)CC2)cc1 returned SW480 rerep -1.6%, KB-V1 MDR tox inactive, RGS4 inhibitor 5.7%, KB-3-1 cytotox inactive, PTAP TSG101 blk -3.2% and MCF10A rereplic -4.0%.
Cc1ccc(-c2cc3cccc[n+]3cc2-c2ccc(C)cc2)cc1 was read as SW480 rerep -10.7%, KB-V1 MDR tox inactive, RGS4 inhibitor -17.4%, KB-3-1 cytotox 4.61µM*, PTAP TSG101 blk -1.8% and MCF10A rereplic inconclusive.
Screening COc1ccccc1CC(=O)NC1CCCCCC1 returned SW480 rerep -35.9%, KB-V1 MDR tox inactive, RGS4 inhibitor 9.4%, KB-3-1 cytotox inactive, PTAP TSG101 blk -3.4% and MCF10A rereplic -8.6%.
O=[N+]([O-])c1ccc(Cl)cc1N/N=C/c1ccncc1 was read as SW480 rerep -1.6%, KB-V1 MDR tox inactive, RGS4 inhibitor 24.3%, KB-3-1 cytotox inactive, PTAP TSG101 blk -3.8% and MCF10A rereplic 13.8%.
Cc1nc(C)c(-c2csc(Nc3cccnc3)n2)s1 was read as SW480 rerep -2.8%, KB-V1 MDR tox 3.26µM*, RGS4 inhibitor 4.7%, KB-3-1 cytotox inactive, PTAP TSG101 blk -5.0% and MCF10A rereplic -5.8%.
Screening OCCOc1cccc(CN2CCC(CO)(CCOc3ccccc3)CC2)c1 returned SW480 rerep 18.4µM*, KB-V1 MDR tox inactive, RGS4 inhibitor -10.0%, KB-3-1 cytotox inactive, PTAP TSG101 blk 2.0% and MCF10A rereplic 3.0%.
Cc1ccc(NC(=O)CSc2nncn3c2cc2sccc23)cc1F was read as RGS4 inhibitor -40.3%.
`Cc1cc(C(=O)N/N=C/c2ccc(-c3cccc(Br)c3)o2)n[nH]1` gave SW480 rerep 20.6µM*, KB-V1 MDR tox inactive, RGS4 inhibitor 3.8%, KB-3-1 cytotox inactive, PTAP TSG101 blk 1.0% and MCF10A rereplic inconclusive.
Screening Cc1nn(-c2ccc(F)cc2)c(Cl)c1/C=C/C(=O)OCC(=O)Nc1ccc(F)cc1F returned SW480 rerep 0.9%, KB-V1 MDR tox inactive, RGS4 inhibitor 0.8%, KB-3-1 cytotox inactive, PTAP TSG101 blk 0.3% and MCF10A rereplic 14.6µM*.
Screening Cc1cccn2cc(-c3ccc(S(=O)(=O)N4CCOCC4)cc3)nc12 returned SW480 rerep -4.3%, KB-V1 MDR tox 2.31µM*, RGS4 inhibitor -1.4%, KB-3-1 cytotox inactive, PTAP TSG101 blk 1.4% and MCF10A rereplic 1.2%.
`COC(=O)[C@]1(C)CCC[C@@]2(C)C3CC[C@@]4(C)C[C@]3(CCC21)CC(=O)N4` (stereo partly specified) gave SW480 rerep inconclusive, KB-V1 MDR tox inactive, RGS4 inhibitor 19.9%, KB-3-1 cytotox inactive, PTAP TSG101 blk 2.6% and MCF10A rereplic -7.2%.
Screening COc1cc(/C=C/C(=O)c2ccc(C)c([N+](=O)[O-])c2)cc(OC)c1O returned KB-V1 MDR tox inconclusive, RGS4 inhibitor -7.8%, KB-3-1 cytotox inactive, PTAP TSG101 blk -1.9% and MCF10A rereplic 9.2µM*.
